Test results from patent publication US20100081621, “Crystal structure of the catalytic domain of the viral restriction factor APOBEC3G” (published 2010).

molecular target: APOBEC3G R313E/R320D (Homo sapiens, UniProt Q9HC16 Q9HC16:1-384, R313E,R320D); assay: FP; 5 mM MgCl2, 37 C; details: tags: Sf9, pAcG2T; label: internal fluorescein-dT; ssDNA; [15 (fluorescein-dT)]
Procedure: Apo3G-DNA binding were monitored by changes in steady state fluorescence depolarization (rotational anisotropy). Reaction mixtures (70 μl), containing an F-labeled DNA ([…]) in buffer (50 mM HEPES, pH 7.3, 1 mM DTT and 5 mM MgCl₂) and varying concentration of 0 to 500 nM Apo3G, were incubated at 37° C. The sequence of the ssDNA is: tta gat gag tgt aa(FdT) gtg ata tat gtg tat. Rotational anisotropy was measured as described previously (Chelico et al., 2006). The fraction of DNA bound to protein was determined as described previously (Bertram et al., 2004).

Sequence of APOBEC3G R313E/R320D (Q9HC16 whole entry R313E/R320D, one chain of several): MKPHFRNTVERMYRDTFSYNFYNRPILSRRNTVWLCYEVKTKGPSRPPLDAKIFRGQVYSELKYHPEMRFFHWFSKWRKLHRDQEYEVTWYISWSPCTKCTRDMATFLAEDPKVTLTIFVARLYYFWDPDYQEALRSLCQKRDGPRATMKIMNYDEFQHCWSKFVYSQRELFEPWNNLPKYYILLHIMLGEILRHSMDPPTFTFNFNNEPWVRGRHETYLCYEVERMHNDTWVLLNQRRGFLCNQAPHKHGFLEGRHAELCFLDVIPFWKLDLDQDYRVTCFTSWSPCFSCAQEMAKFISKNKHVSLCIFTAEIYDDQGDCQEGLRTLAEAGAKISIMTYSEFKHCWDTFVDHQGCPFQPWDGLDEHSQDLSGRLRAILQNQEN

Sequence | binding signal
TTAGATGAGTGTAATGTGATATATGTGTAT | 77 % of wt
